Screen size: about 370,000 compounds; about 4,100 (1.1%) were called active. Shown is part of a subset that was picked to be rich in actives. A number with no mark means an inactive call.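 Rule for the calls: active = inhibition above the mean over all tested compounds plus 3 SD (cut at about 3.6% in these data); inactive = the rest.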

A short description of the experiment: DAX1 (NR0B1) inhibitors on StAR promoter, primary screen, cell-based, luminescence, SF-1 (NR5A1), full-length DAX-1 (AID 652010).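 Note: 0% = DAX-1 cells with DMSO and 100% = cells lacking DAX-1 with DMSO.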 To be noted: HEK293T StAR-luciferase reporter, SF-1/DAX-1 repression relief; at 6.8 µM; stronger effect = higher value. (In a reporter assay the amount or activity of a reporter protein is the signal.)
Regarding `Clc1ccc(Nc2ccc3ccccc3n2)cc1`, the inhibition was 2.89%.

Regarding `COC(=O)Nc1nc2ccc(Sc3ccccc3)cc2[nH]1`, the inhibition was 0.19%.

With `O=C(CSc1nnc(COc2ccccc2)n1Cc1ccco1)c1ccc2ccccc2c1`, the inhibition was -1.45%.

Consider `CSc1ccc(CNC(=O)C2(C)CCCN2C)cc1` (stereo unspecified), for which the inhibition was -0.07%.

Consider `CC(=O)OCCN1CCCC12CCC(c1ccccc1)CC2` (stereo unspecified), for which the inhibition was -0.24%.

For the compound `c1ccc2[nH]c(-c3nc4ccccc4[nH]3)nc2c1`, the inhibition is 5.77% (active).

Take `COc1ccc(-n2c(SCC(=O)Nc3ccc(C)c(Cl)c3)nc3ccccc3c2=O)cc1`: the inhibition was -1.67%.

Consider `C/C(=N\Nc1nc2ccccc2[nH]1)c1cccs1`, for which the inhibition is 3.55%.

Turning to `Cc1ccc(S(=O)(=O)NCC(=O)Nc2ccc3c(c2)OCCO3)cc1`, the inhibition was -0.38%.

Take `N#Cc1ccc(CSc2nnc3ccccn23)cc1`: the inhibition was -0.37%.

Turning to `CC[C@]12c3[nH]c4cc(CCC(=O)N(C)C)ccc4c3CCN1C(=O)[C@@H](CC(=O)NCCCN(C)C)C[C@@H]2C(=O)N1CCN(C(=O)c2ccco2)CC1`, the inhibition was 3.91% (active).

For the compound `COc1cc(NC(=O)C2CCCN(S(=O)(=O)c3ccc(C(C)(C)C)cc3)C2)cc(OC)c1` (stereo unspecified), the inhibition is 0.97%.

On to `CN(C)c1ccc(NC(=O)CSc2n[nH]c(-c3ccco3)n2)cc1`, for which the inhibition was -1.06%.

For `O=C(N/N=C/C=C/c1ccco1)c1cccs1`, the inhibition is 0.78%.

In the case of `COCCCNC(=O)c1ccc(CNS(=O)(=O)c2ccc(NC(C)=O)cc2)cc1`, the inhibition was -0.22%.

As for `C=CCN=C1NC(c2ccccc2)C(C(=O)OC)=C(C)N1Cc1ccc(C(F)(F)F)cc1` (stereo unspecified), the inhibition is -0.62%.

On to `Cc1ccc(-n2c(SCC(=O)Nc3cccc4ccccc34)nnc2-c2ccccn2)cc1`, for which the inhibition is -0.57%.

Take `O=C(Nc1ccc2ccccc2c1[N+](=O)[O-])c1ccccc1`: the inhibition is 5% (active).

As for `COc1ccc(-n2c(COc3ccccc3)nnc2SCC(=O)Nc2ccc3c(c2)OCO3)cc1`, the inhibition is -0.36%.

For the compound `COc1ccccc1Cc1c(-c2ccc(F)cc2)nc2ccc(C)cn12`, the inhibition is 4.57% (active).

Turning to `C=C(C)C1CC23C(=O)C4(C(=O)c5ccccc5)C[C@@]5(C)CCC(CC2C1(C)C)(C4=O)C35OC` (stereo partly specified), the inhibition was -0.55%.

Regarding `COC(=O)C1=C(C)N(Cc2ccccc2C(F)(F)F)C(=NCC2CC2)NC1c1cccc(Cl)c1` (stereo unspecified), the inhibition was 0.1%.

For the compound `CCCS(=O)(=O)N1CCC(C(=O)NCCc2ccc(OC)c(OC)c2)CC1`, the inhibition was 0.15%.

Consider `COc1ccc(-c2csc(Cc3nc(O)cs3)n2)cc1`, for which the inhibition is 4.06% (active).

As to `O=C(NCCc1cccc(F)c1)C1CCCN(c2nc3ccccc3s2)C1` (stereo unspecified), the inhibition was 0.01%.

With `O=C(NN=Cc1ccco1)C(=O)Nc1ccc(Cl)c([N+](=O)[O-])c1`, the inhibition was 0.2%.

One may read the inhibition as the drop in the measured response relative to a control, in per cent.

Source of the values: PubChem BioAssay AID652010 (The Scripps Research Institute Molecular Screening Center, 2013).
